# Measurements published in PubChem BioAssay (EPA / NIEHS).
# Results filed as inconclusive are left out. Activity calls are given as the source filed them. The calls were made as follows, unless noted: active = hit-call score of the fitted dose curve at least 0.9, where 1 is the maximum; inconclusive = response in the unintended direction; inactive = score below 0.9.
# Key:
# [1] = molecular target: human Peroxisome Proliferator-activated Receptor delta (PPARd), PPARD (gene 5467) (UniProt Q03181); assay: ATG_PPARd_TRANS: Attagene TRANS-FACTORIAL HepG2 Assay for human Peroxisome Proliferator-activated Receptor delta (PPARd) (AID 2283002)
# Chain of human Peroxisome Proliferator-activated Receptor delta (PPARd), PPARD (gene 5467) (Q03181 whole entry, looked up): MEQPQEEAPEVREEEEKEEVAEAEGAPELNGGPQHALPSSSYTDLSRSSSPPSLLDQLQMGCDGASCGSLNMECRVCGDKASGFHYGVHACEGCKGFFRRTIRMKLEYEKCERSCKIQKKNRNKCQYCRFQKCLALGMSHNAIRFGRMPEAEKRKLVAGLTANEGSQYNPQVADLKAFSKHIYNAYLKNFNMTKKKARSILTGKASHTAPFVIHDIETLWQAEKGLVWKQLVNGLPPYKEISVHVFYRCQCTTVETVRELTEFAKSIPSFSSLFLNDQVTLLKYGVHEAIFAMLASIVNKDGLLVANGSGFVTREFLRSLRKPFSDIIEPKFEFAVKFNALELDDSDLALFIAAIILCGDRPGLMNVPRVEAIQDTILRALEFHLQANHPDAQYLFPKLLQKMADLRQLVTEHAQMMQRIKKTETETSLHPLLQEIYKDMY
# Procedure, shortened: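 Cell-based TRANS reporter: HepG2, transient MRTU transfection, 24 h exposure. Readout = reporter mRNA (RT-PCR/CE, 6-FAM). Gain-of-signal fit vs DMSO control.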
# [2] = BSK_3C_Proliferation: Cell Proliferation Assessment in the BioMAP Diversity Plus: 3C Assay (AID 2283006; active = hit-call score of the fitted dose curve at least 0.9, where 1 is the maximum; inactive = score below 0.9;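 as to AC50: potency may reflect either rise or fall in cell number versus DMSO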); settings: primary human endothelial cells (HUVEC)
# Procedure, shortened: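 Human umbilical vein endothelial cells were grown sub-confluent and exposed to chemical for 48 h, then fixed with 10% TCA and stained with 0.1% sulforhodamine B; absorbance at 560 nm gave relative cell number, fitted bidirectionally against DMSO baseline.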
# [3] = molecular target: Nuclear receptor subfamily 1 group I member 2 (Homo sapiens) (UniProt O75469); assay: ATG_PXR_TRANS: Attagene TRANS-FACTORIAL HepG2 Assay for human Pregnane X Receptor (PXR) (AID 2283008)
# Chain of Nuclear receptor subfamily 1 group I member 2 (Homo sapiens) (O75469 whole entry, looked up, the tested form may be a part): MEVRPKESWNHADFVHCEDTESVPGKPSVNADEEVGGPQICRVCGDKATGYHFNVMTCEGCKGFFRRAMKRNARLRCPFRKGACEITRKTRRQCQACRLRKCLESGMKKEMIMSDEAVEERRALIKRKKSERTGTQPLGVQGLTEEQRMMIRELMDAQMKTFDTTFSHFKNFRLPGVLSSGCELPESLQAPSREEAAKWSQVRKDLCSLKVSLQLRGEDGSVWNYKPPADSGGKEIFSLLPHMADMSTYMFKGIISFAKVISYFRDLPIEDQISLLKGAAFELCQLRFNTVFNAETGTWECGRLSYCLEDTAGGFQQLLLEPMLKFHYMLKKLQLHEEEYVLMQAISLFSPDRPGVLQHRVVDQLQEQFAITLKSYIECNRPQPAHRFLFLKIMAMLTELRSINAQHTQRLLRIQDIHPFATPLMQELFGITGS
# Procedure, shortened: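 Measures mRNA induction of a GAL4-UAS-driven reporter in human HepG2 cells transiently expressing PXR fused to Gal4, following 24 h treatment. DMSO served as negative control and baseline.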
# [4] = molecular target: human RAR-related Orphan Receptor beta (RORb), RORB (gene 6096) (UniProt Q92753); assay: ATG_RORb_TRANS: Attagene TRANS-FACTORIAL HepG2 Assay for human RAR-related Orphan Receptor beta (RORb) (AID 2283010)
# Chain of human RAR-related Orphan Receptor beta (RORb), RORB (gene 6096) (Q92753 whole entry, looked up, the tested form may be a part): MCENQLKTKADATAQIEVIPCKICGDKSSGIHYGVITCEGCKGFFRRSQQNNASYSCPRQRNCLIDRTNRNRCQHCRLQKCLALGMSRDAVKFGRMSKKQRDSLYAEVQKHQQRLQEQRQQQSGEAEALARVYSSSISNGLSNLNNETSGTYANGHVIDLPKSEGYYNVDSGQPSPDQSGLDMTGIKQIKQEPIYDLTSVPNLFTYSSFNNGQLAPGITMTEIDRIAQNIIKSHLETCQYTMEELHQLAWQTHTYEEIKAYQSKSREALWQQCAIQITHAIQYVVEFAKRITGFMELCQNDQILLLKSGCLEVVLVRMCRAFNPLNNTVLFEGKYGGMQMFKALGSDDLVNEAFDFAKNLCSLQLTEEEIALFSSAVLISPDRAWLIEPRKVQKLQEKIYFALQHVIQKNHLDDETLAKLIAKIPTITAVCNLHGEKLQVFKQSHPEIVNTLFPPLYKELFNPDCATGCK
# Procedure, shortened: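 HepG2 cells were transiently transfected with multiplexed GAL4-UAS reporter units expressing chimeric nuclear receptor–GAL4 proteins, then dosed for 24 h. Reporter mRNA was quantified by RT-PCR with fluorescent labelling and capillary electrophoresis; gain of signal was fitted relative to DMSO.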
# [5] = molecular target: human RAR-related Orphan Receptor gamma (RORg), RORC (gene 6097) (UniProt P51449); assay: ATG_RORg_TRANS: Attagene TRANS-FACTORIAL HepG2 Assay for human RAR-related Orphan Receptor gamma (RORg) (AID 2283011)
# Chain of human RAR-related Orphan Receptor gamma (RORg), RORC (gene 6097) (P51449 whole entry, looked up, the tested form may be a part): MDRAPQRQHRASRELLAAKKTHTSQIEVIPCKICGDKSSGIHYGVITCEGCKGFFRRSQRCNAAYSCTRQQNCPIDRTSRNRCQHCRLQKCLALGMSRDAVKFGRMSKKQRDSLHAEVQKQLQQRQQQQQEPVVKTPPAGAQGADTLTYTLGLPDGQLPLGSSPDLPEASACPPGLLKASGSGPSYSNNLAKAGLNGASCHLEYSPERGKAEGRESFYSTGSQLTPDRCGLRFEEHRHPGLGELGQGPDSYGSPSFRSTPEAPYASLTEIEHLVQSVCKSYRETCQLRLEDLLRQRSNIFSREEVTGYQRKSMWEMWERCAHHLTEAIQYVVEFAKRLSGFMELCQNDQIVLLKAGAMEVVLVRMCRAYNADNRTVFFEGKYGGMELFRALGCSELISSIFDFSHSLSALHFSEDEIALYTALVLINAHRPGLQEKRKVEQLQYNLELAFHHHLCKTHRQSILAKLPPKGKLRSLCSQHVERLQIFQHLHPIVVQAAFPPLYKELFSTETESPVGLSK
# Procedure, shortened: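 Activity is scored as increase in GAL4-UAS reporter mRNA over DMSO, detected by fluorescent RT-PCR and capillary electrophoresis in HepG2 cells transiently expressing a RORg-Gal4 chimera, 24 h after dosing.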
# [6] = read-out: Intercellular Adhesion Molecule 1 (ICAM1), ICAM1 (gene 3383); assay: BSK_3C_ICAM1: BioMAP Diversity Plus: 3C Assay for Intercellular Adhesion Molecule 1 (ICAM1) Biomarker Activity (AID 2283003; active = hit-call score of the fitted dose curve at least 0.9, where 1 is the maximum; inactive = score below 0.9); settings: primary human endothelial cells (HUVEC); actives raise or lower the signal
# Procedure, shortened: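 Primary human umbilical vein endothelial cells in the BioMAP 3C system were exposed to chemicals for 24 h, then ICAM-1 was quantified by ELISA. Activity was fitted bidirectionally against the DMSO negative control baseline.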
# [7] = molecular target: Peroxisome proliferator-activated receptor gamma (Homo sapiens) (UniProt P37231); assay: ATG_PPARg_TRANS: Attagene TRANS-FACTORIAL HepG2 Assay for human Peroxisome Proliferator-activated Receptor-gamma (PPARg) (AID 2283007)
# Chain of Peroxisome proliferator-activated receptor gamma (Homo sapiens) (P37231 whole entry, looked up, the tested form may be a part): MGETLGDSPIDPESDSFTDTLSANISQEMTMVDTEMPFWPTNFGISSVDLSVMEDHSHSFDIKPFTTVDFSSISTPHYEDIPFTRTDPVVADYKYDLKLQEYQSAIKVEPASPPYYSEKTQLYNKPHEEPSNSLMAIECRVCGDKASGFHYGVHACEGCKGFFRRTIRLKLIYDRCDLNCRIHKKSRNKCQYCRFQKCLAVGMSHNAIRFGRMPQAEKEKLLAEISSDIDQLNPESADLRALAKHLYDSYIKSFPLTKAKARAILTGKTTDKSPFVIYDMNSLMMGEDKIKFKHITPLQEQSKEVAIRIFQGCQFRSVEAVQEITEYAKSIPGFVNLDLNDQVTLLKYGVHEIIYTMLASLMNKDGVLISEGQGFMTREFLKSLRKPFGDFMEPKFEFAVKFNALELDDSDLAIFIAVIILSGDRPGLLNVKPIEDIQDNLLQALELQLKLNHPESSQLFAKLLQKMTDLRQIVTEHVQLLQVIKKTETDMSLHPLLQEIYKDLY
# Procedure, shortened: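 Read-out: reporter mRNA induction, detected by fluorescence after RT-PCR and capillary electrophoresis. Transiently transfected human HepG2 liver cells carrying a chimeric NR-Gal4 construct were dosed for 24 h; activity was fitted upward relative to DMSO.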
# [8] = molecular target: Retinoic acid receptor alpha (Homo sapiens) (UniProt P10276); assay: ATG_RARa_TRANS: Attagene TRANS-FACTORIAL HepG2 Assay for human Retinoic Acid Receptor alpha (RARa) (AID 2283005)
# Chain of Retinoic acid receptor alpha (Homo sapiens) (P10276 whole entry, looked up, the tested form may be a part): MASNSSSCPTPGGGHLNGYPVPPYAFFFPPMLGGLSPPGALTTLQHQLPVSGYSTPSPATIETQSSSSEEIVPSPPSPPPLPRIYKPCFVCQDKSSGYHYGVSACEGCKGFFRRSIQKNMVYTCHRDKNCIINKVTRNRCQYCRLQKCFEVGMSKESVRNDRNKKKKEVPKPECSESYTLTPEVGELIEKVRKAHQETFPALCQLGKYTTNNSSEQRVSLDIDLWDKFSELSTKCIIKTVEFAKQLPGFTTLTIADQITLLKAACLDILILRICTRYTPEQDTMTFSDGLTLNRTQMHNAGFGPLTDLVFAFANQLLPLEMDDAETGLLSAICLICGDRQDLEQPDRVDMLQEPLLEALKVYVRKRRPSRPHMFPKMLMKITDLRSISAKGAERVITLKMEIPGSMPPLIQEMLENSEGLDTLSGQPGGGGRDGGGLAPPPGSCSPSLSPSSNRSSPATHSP
# Procedure, shortened: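 Reporter transcripts, measured by RT-PCR with fluorescent labeling and capillary electrophoresis after 24 h dosing, reflect activity of an exogenous human RARa–GAL4 fusion in transiently transfected HepG2. Fitted for increase relative to DMSO.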
# [9] = molecular target: human Retinoic Acid Receptor gamma (RARg), RARG (gene 5916) (UniProt P13631); assay: ATG_RARg_TRANS: Attagene TRANS-FACTORIAL HepG2 Assay for human Retinoic Acid Receptor gamma (RARg) (AID 2283009)
# Chain of human Retinoic Acid Receptor gamma (RARg), RARG (gene 5916) (P13631 whole entry, looked up, the tested form may be a part): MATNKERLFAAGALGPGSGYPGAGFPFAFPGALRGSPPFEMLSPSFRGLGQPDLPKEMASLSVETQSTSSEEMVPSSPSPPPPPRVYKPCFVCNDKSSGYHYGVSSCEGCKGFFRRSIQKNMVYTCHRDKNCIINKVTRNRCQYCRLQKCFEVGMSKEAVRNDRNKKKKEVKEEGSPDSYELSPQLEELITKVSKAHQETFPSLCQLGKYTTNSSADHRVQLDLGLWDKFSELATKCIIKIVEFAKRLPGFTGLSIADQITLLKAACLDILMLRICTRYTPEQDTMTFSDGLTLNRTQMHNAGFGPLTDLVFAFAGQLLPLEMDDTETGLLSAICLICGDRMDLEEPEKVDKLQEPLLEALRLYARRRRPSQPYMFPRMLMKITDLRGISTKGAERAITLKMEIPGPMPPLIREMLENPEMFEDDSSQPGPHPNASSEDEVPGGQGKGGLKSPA
# Procedure, shortened: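 HepG2 cells transiently transfected with multiplexed reporter units expressing chimeric RARg-GAL4 and GAL4-UAS-driven reporters; 24 h compound exposure. Reporter mRNA quantified by RT-PCR with fluorescent labelling and capillary electrophoresis; gain-of-signal fitted relative to DMSO baseline.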
smiles,measurement,setting,value
Cc1cc(SC2=C(O)C[C@@](CCc3ccc(N)cc3)(C(C)C)OC2=O)c(C(C)(C)C)cc1CO,outcome,[1],inactive
same,outcome,[2],inactive
same,AC50,[3],1.65 µM (active)
same,outcome,[4],inactive
same,outcome,[5],inactive
C#CC(O)C(CC)CCCC (configuration not stated),outcome,[6],inactive
same,outcome,[2],inactive
same,AC50,[7],59.2 µM (active)
same,AC50,[3],25.5 µM (active)
same,outcome,[4],inactive
CN(C)CCCN1c2ccccc2Sc2ccc(Cl)cc21,outcome,[1],inactive
same,AC50,[2],25 µM (active)
same,outcome,[3],inactive
C/C=C/c1ccc(OC)cc1,outcome,[1],inactive
same,outcome,[2],inactive
same,outcome,[3],inactive
CCOCCOCCO,outcome,[6],inactive
same,outcome,[2],inactive
same,outcome,[7],inactive
CCc1cc(C2=C(C(=O)O)N(c3ccccc3C(F)(F)F)S(=O)(=O)c3ccccc32)cc2c1OCO2,outcome,[1],inactive
same,AC50,[2],16.6 µM (active)
same,AC50,[3],1.42 µM (active)
same,outcome,[5],inactive
OCC(CO)n1cnc(-c2ccc(F)cc2)c1-c1ccnc(Oc2ccccc2)n1,outcome,[6],inactive
same,outcome,[2],inactive
same,outcome,[7],inactive
same,AC50,[3],6.83 µM (active)
same,outcome,[4],inactive
CC1=C(C)S(=O)(=O)CCS1(=O)=O,outcome,[6],inactive
same,outcome,[2],inactive
same,AC50,[7],77.8 µM (active)
same,outcome,[3],inactive
same,outcome,[5],inactive
CCCCOC(=O)CCCCC(=O)OCCCC,outcome,[1],inactive
same,outcome,[2],inactive
same,outcome,[7],inactive
same,outcome,[3],inactive
CCCCCCCCCCCCCCOS(=O)(=O)O,outcome,[6],inactive
same,AC50,[2],30.1 µM (active)
same,AC50,[7],11.1 µM (active)
same,outcome,[4],inactive
CC(COCC(C)OC(=O)c1ccccc1)OC(=O)c1ccccc1 (configuration not stated),outcome,[6],inactive
same,outcome,[8],inactive
same,outcome,[2],inactive
same,outcome,[7],inactive
same,outcome,[3],inactive
same,outcome,[9],inactive
same,outcome,[5],inactive
CC(=O)S[C@H](C(=O)N[C@H]1Cc2ccccc2[C@H]2CCC[C@@H](C(=O)O)N2C1=O)C(C)C,outcome,[6],inactive
same,outcome,[2],inactive
same,outcome,[7],inactive
same,outcome,[3],inactive
N[C@@H](Cc1c[nH]c2ccccc12)C(=O)O,outcome,[6],inactive
same,outcome,[8],inactive
same,outcome,[2],inactive
same,outcome,[3],inactive
same,outcome,[9],inactive
same,outcome,[4],inactive
same,outcome,[5],inactive
O=C(O)CN(CC(=O)O)CC(=O)O,outcome,[1],inactive
same,outcome,[2],inactive
same,outcome,[9],inactive
same,outcome,[5],inactive
COc1ccc(OC(F)(F)F)cc1CN[C@H]1CCCN[C@H]1c1ccccc1,outcome,[1],inactive
same,AC50,[2],28.2 µM (active)
same,AC50,[3],2.95 µM (active)
OCC(O)CO,outcome,[6],inactive
same,outcome,[2],inactive
O=C(N[C@@H](c1ccccc1)[C@@H]1CCCCN1)c1cccc(C(F)(F)F)c1Cl,outcome,[1],inactive
same,AC50,[2],27.6 µM (active)
same,outcome,[7],inactive
same,AC50,[3],5.4 µM (active)
same,outcome,[9],inactive
CC(C)NCC(O)c1ccc(O)c(O)c1 (configuration not stated),outcome,[1],inactive
same,outcome,[2],inactive
same,outcome,[5],inactive
Cc1occc(=O)c1O,outcome,[6],inactive
same,outcome,[2],inactive
same,outcome,[7],inactive
same,outcome,[4],inactive
NCCOCCOCCN,outcome,[6],inactive
same,outcome,[2],inactive
same,outcome,[7],inactive
same,outcome,[3],inactive
same,outcome,[5],inactive
O=C(O)CC(O)(CC(=O)O)C(=O)O,outcome,[6],inactive
same,outcome,[2],inactive
